Test results taken from article PMC7862700, “An all-to-all approach to the identification of sequence-specific readers for epigenetic DNA modifications on cytosine”.

Legend:
Assay in all cases: DAPPL (digital affinity profiling via proximity ligation, sequencing); 10 mM Tris-HCl pH 7.5, 50 mM NaCl, 1 mM DTT, 4% glycerol, room temperature, 30 min; GST-TFs on glutathione beads, 16-mer random dsDNA library, 0.1% formaldehyde crosslink after washing; high values mean tight binding
FLI1 = biological target: T1, FLI1 (Homo sapiens, UniProt Q01543 1-452); conditions: protein: recombinant; tags: N-terminal GST; dsDNA, one strand shown
T1 sequence: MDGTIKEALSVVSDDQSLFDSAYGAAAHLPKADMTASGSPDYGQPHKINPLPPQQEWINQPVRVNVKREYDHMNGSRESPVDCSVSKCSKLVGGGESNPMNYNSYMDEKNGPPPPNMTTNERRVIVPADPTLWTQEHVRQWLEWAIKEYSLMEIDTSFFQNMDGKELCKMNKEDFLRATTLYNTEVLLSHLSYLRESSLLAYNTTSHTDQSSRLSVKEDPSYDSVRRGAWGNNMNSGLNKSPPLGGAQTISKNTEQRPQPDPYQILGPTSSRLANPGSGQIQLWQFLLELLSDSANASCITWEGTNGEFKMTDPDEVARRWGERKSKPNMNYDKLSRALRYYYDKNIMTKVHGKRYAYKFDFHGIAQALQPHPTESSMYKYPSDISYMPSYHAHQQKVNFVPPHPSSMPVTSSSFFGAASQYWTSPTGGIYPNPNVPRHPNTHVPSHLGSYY
Summary of the method: (§1)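 Pools of DNA-barcoded human transcription factors, expressed in yeast as GST fusions on glutathione beads and combined with a tag-only sample, were incubated with 200 nmole of a 16-mer random double-stranded DNA library. Incubation took 30 min at room temperature in Tris/NaCl/DTT/glycerol buffer and was followed by washing, 0.1% formaldehyde crosslinking, proximity ligation (BsaI/T4 ligase, 1 h, 37 °C), PCR amplification and sequencing on an Illumina NextSeq500. Binding signal is the ratio of a hexamer's read frequency for a factor to its frequency for the tag-only sample.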

ELK1 = biological target: T2, ELK1 (Homo sapiens, UniProt P19419 1-428); conditions: protein: recombinant; tags: N-terminal GST; dsDNA, one strand shown
T2 sequence: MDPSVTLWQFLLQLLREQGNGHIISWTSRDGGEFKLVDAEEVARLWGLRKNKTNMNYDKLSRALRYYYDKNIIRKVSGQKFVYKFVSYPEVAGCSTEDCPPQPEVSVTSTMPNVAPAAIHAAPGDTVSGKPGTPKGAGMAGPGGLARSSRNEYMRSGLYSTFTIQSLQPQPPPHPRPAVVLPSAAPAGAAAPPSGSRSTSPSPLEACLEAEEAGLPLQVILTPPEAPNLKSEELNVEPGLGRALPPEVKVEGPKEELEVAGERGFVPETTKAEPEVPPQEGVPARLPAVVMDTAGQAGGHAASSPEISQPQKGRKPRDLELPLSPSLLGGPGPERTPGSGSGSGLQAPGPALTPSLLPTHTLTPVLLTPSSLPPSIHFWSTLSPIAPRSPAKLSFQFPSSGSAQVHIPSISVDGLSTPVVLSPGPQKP
Summary of the method: as §1

GABPA = biological target: T3, GABPA (Homo sapiens, UniProt Q06546 1-454); conditions: protein: recombinant; tags: N-terminal GST; dsDNA, one strand shown
T3 sequence: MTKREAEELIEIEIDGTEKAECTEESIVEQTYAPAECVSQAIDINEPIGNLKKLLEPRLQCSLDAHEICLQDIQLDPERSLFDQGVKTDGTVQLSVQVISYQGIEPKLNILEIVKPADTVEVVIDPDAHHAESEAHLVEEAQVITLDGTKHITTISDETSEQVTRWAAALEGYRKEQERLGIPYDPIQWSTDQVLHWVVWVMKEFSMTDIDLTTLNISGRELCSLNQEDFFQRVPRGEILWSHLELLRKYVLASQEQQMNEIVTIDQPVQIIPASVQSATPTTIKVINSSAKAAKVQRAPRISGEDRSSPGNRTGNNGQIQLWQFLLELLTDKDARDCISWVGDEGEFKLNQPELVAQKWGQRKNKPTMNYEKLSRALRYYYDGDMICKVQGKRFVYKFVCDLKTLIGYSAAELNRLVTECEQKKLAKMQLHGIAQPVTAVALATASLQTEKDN
Summary of the method: as §1

ERG = biological target: T4, ERG (Homo sapiens, UniProt P11308 1-479); conditions: protein: recombinant; tags: N-terminal GST; dsDNA, one strand shown
T4 sequence: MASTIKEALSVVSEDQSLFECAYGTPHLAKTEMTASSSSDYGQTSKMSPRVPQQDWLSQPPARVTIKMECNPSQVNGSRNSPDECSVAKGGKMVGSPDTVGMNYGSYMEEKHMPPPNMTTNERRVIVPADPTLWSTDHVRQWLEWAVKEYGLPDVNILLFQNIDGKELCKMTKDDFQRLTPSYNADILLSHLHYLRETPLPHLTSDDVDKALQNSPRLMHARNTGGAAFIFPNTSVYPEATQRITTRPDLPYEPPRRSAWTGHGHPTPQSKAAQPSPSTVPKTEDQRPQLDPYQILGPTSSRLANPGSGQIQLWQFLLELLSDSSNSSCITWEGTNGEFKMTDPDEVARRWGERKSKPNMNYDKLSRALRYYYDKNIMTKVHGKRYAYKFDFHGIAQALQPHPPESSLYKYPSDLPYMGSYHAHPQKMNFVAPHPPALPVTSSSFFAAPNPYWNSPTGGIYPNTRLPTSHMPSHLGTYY
Summary of the method: as §1

ELF1 = ELF1 (Homo sapiens, UniProt P32519 1-619); conditions: protein: recombinant; tags: N-terminal GST; dsDNA, one strand shown
Sequence of ELF1 (P32519 whole entry): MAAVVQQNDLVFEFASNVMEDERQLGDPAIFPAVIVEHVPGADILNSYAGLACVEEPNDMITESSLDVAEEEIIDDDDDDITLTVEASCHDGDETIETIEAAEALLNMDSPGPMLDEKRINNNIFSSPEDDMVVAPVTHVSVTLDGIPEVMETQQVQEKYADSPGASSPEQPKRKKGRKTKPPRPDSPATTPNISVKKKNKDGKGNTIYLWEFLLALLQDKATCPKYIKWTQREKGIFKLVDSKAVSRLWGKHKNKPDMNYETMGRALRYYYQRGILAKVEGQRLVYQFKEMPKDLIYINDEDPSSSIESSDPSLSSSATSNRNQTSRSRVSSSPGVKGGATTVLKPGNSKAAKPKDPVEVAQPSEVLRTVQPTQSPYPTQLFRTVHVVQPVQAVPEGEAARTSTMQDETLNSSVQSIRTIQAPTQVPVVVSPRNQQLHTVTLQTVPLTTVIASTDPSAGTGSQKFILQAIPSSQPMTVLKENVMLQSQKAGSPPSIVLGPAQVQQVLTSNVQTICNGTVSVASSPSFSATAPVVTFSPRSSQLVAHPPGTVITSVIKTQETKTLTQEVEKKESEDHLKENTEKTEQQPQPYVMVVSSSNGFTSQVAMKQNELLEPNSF
Summary of the method: as §1

EHF = biological target: T5, EHF (Homo sapiens, UniProt Q9NZC4 1-300); conditions: protein: recombinant; tags: N-terminal GST; dsDNA, one strand shown
T5 sequence: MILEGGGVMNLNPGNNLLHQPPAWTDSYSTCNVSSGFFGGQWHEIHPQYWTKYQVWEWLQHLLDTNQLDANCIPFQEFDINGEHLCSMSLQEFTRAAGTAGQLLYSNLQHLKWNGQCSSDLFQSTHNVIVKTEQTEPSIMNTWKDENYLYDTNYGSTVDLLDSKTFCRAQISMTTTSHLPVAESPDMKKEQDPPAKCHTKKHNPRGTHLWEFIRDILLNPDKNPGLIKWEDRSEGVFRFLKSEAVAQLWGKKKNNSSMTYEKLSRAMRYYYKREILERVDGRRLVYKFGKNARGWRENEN
Summary of the method: as §1

SPI1 = SPI1 (Homo sapiens, UniProt P17947 1-270); conditions: protein: recombinant; tags: N-terminal GST; dsDNA, one strand shown
Summary of the method: as §1

SPIB = SPIB (Homo sapiens, UniProt Q01892 1-262); conditions: protein: recombinant; tags: N-terminal GST; dsDNA, one strand shown
Sequence of SPIB (Q01892 whole entry): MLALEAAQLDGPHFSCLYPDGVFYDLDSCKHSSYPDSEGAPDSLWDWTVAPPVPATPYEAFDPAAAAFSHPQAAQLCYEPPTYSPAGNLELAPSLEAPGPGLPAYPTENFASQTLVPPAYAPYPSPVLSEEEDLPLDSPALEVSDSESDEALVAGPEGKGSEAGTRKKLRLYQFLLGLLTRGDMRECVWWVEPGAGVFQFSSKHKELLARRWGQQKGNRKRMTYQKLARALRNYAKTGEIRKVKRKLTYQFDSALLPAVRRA
Summary of the method: as §1

ELK3 = biological target: T6, ELK3 (Homo sapiens, UniProt P41970 1-407); conditions: protein: recombinant; tags: N-terminal GST; dsDNA, one strand shown
T6 sequence: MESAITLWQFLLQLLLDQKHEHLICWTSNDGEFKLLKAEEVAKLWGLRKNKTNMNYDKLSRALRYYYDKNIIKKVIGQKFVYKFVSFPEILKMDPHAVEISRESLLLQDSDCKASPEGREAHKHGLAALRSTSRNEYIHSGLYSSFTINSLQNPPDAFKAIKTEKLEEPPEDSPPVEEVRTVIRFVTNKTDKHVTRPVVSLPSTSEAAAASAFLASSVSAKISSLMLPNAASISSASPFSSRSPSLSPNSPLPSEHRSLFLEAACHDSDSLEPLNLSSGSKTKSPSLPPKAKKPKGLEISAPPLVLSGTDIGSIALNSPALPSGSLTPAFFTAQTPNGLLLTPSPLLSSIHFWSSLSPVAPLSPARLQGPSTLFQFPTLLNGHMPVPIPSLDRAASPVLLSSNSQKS
Summary of the method: as §1

FEV = biological target: T7, FEV (Homo sapiens, UniProt Q99581 1-238); conditions: protein: recombinant; tags: N-terminal GST; dsDNA, one strand shown
T7 sequence: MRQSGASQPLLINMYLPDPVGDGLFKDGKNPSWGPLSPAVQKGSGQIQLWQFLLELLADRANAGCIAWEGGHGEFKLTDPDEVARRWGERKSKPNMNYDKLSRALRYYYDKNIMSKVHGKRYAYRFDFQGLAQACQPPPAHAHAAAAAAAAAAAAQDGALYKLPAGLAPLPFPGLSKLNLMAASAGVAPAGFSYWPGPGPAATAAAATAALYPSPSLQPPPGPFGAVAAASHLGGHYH
Summary of the method: as §1

ETV5 = ETV5 (Homo sapiens, UniProt P41161 1-510); conditions: protein: recombinant; tags: N-terminal GST; dsDNA, one strand shown
Sequence of ETV5 (P41161 whole entry): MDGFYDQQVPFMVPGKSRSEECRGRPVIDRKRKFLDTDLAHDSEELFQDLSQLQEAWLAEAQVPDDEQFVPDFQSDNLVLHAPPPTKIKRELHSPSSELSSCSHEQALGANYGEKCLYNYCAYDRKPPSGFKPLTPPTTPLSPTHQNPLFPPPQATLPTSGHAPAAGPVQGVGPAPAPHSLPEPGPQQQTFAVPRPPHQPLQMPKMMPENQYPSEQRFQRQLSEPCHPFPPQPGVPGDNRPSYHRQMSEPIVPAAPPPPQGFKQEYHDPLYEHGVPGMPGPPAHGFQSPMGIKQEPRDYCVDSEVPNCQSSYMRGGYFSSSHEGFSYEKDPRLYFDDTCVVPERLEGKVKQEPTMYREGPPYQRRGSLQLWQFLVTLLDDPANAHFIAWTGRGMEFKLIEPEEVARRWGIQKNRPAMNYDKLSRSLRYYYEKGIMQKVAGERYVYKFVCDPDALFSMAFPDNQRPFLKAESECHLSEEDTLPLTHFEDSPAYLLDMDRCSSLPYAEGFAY
Summary of the method: as §1

HSF1 = HSF1 (Homo sapiens, UniProt Q00613 1-529); conditions: protein: recombinant; tags: N-terminal GST; chain copies: 3; dsDNA, one strand shown
Sequence of HSF1 (Q00613 whole entry): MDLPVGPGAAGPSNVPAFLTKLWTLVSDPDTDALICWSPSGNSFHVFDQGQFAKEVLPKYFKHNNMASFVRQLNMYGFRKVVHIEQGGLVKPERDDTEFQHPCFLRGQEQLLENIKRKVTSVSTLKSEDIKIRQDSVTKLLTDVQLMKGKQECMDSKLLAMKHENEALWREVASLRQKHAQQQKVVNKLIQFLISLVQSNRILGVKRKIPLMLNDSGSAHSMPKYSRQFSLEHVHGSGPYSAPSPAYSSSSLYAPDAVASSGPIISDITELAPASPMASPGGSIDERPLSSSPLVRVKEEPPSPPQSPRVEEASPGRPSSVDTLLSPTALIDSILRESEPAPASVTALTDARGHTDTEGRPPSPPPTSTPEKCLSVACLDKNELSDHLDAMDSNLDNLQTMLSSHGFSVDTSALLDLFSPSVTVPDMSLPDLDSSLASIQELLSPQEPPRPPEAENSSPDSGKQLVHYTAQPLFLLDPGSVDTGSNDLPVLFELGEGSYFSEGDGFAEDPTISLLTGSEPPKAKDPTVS
Summary of the method: as §1

SPIC = biological target: T8, SPIC (Homo sapiens, UniProt Q8N5J4 1-248); conditions: protein: recombinant; tags: N-terminal GST; dsDNA, one strand shown
T8 sequence: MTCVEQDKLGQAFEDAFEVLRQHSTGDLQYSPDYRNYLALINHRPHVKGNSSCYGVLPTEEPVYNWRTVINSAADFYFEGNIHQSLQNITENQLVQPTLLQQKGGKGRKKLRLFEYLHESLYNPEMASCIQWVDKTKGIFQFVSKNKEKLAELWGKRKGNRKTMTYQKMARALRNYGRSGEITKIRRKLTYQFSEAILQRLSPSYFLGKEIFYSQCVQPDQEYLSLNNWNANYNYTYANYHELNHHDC
Summary of the method: as §1

ELF4 = ELF4 (Homo sapiens, UniProt Q99607 1-663); conditions: protein: recombinant; tags: N-terminal GST; dsDNA, one strand shown
Sequence of ELF4 (Q99607 whole entry): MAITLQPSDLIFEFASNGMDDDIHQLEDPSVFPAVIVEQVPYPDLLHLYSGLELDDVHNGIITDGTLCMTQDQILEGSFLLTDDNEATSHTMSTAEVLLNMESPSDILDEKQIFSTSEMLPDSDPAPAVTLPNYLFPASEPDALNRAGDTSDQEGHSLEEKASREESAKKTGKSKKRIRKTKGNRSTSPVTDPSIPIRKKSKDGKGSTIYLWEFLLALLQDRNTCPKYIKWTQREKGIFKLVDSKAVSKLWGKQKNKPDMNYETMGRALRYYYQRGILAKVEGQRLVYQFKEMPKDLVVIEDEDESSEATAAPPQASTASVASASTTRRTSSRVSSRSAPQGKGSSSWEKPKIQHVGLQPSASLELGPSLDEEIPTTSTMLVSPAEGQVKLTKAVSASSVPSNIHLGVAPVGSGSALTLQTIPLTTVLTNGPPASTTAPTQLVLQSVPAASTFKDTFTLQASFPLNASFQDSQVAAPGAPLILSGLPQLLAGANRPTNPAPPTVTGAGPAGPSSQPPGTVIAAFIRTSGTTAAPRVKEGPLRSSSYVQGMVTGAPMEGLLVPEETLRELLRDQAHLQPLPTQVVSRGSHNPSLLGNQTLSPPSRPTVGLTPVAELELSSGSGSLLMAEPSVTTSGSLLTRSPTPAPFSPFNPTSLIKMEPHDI
Summary of the method: as §1

ELK4 = biological target: T9, ELK4 (Homo sapiens, UniProt P28324-2 1-405); conditions: protein: recombinant; tags: N-terminal GST; dsDNA, one strand shown
T9 sequence: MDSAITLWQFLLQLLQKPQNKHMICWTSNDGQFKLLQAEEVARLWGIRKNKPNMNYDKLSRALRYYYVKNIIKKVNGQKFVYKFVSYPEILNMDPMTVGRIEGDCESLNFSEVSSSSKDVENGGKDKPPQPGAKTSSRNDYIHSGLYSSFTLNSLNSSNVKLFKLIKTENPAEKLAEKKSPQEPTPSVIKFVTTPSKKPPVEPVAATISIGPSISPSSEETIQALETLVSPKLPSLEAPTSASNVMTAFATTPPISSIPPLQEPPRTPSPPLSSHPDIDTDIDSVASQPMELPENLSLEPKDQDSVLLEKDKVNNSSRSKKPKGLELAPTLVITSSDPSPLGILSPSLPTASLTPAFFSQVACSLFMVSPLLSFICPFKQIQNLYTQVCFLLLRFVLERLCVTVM
Summary of the method: as §1

ETV2 = biological target: T10, ETV2 (Homo sapiens, UniProt O00321 1-342); conditions: protein: recombinant; tags: N-terminal GST; dsDNA, one strand shown
T10 sequence: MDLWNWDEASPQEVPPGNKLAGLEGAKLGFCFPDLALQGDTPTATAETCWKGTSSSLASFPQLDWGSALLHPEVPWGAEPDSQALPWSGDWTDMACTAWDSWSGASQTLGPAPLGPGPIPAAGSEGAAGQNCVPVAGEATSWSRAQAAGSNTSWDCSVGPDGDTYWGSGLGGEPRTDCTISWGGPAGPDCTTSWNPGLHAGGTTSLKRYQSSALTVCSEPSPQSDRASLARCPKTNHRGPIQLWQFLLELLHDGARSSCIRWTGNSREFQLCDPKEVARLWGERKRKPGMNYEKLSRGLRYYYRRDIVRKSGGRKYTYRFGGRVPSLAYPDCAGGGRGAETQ
Summary of the method: as §1

ELF3 = biological target: T11, ELF3 (Homo sapiens, UniProt P78545 1-371); conditions: protein: recombinant; tags: N-terminal GST; dsDNA, one strand shown
T11 sequence: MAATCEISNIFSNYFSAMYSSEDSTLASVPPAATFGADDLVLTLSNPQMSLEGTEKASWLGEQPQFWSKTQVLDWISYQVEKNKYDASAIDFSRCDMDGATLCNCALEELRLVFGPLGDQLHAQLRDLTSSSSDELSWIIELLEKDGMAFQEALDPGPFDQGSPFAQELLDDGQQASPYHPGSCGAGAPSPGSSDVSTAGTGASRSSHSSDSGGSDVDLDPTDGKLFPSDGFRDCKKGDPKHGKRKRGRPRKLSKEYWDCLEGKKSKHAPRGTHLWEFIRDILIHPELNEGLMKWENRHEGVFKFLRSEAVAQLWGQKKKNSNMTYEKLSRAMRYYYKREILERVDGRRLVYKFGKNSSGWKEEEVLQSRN
Summary of the method: as §1

CRX = CRX (Homo sapiens, UniProt O43186 1-299); conditions: protein: recombinant; tags: N-terminal GST; dsDNA, one strand shown
Sequence of CRX (O43186 whole entry): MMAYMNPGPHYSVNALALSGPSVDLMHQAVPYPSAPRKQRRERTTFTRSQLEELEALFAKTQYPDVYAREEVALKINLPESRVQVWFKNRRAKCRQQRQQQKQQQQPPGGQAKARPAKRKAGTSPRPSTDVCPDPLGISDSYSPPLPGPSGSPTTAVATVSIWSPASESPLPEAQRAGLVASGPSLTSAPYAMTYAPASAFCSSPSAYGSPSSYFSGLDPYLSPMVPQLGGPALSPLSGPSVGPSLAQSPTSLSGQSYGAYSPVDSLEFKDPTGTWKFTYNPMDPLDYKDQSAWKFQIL
Summary of the method: as §1

ETV1 = ETV1 (Homo sapiens, UniProt P50549 1-477); conditions: protein: recombinant; tags: N-terminal GST; dsDNA, one strand shown
Sequence of ETV1 (P50549 whole entry): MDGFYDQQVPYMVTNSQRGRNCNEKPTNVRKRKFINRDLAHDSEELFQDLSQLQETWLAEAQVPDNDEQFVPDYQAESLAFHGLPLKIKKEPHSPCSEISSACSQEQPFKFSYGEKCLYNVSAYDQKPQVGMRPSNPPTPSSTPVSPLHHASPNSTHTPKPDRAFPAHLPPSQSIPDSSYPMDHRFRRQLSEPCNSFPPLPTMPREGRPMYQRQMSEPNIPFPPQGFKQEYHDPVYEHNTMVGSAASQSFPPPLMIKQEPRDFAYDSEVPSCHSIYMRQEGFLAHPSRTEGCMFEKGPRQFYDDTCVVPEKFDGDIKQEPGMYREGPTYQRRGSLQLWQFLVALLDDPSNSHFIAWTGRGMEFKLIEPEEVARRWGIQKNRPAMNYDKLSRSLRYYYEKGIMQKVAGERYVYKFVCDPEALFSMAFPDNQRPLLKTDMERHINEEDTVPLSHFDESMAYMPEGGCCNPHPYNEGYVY
Summary of the method: as §1

What does the source list for TGGGAT?
binding signal (FLI1): 1.12 fold enrichment (6-mer frequency, TF over GST control); binding signal (ELK1): 1.17 fold enrichment (6-mer frequency, TF over GST control); binding signal (GABPA): 1.3 fold enrichment (6-mer frequency, TF over GST control); binding signal (ERG): 1.13 fold enrichment (6-mer frequency, TF over GST control); binding signal (ELF1): 1.25 fold enrichment (6-mer frequency, TF over GST control); binding signal (EHF): 1.25 fold enrichment (6-mer frequency, TF over GST control); binding signal (SPI1): 1.29 fold enrichment (6-mer frequency, TF over GST control); binding signal (SPIB): 1.24 fold enrichment (6-mer frequency, TF over GST control); binding signal (ELK3): 1.17 fold enrichment (6-mer frequency, TF over GST control); binding signal (FEV): 1.18 fold enrichment (6-mer frequency, TF over GST control); binding signal (ETV5): 1.19 fold enrichment (6-mer frequency, TF over GST control); binding signal (HSF1): 1.47 fold enrichment (6-mer frequency, TF over GST control); binding signal (SPIC): 1.17 fold enrichment (6-mer frequency, TF over GST control); binding signal (ELF4): 1.2 fold enrichment (6-mer frequency, TF over GST control); binding signal (ELK4): 1.39 fold enrichment (6-mer frequency, TF over GST control); binding signal (ETV2): 1.14 fold enrichment (6-mer frequency, TF over GST control); binding signal (ELF3): 1.12 fold enrichment (6-mer frequency, TF over GST control); binding signal (CRX): 1.9 fold enrichment (6-mer frequency, TF over GST control); binding signal (ETV1): 1.25 fold enrichment (6-mer frequency, TF over GST control)
